In all, about 110,000 compounds were measured (“z-score”: median about -0.1, highest 2% from about 2 on). For the sample, the highest values were picked, then their nearest neighbours and some compounds at random. Active and inactive are the calls of the source.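 The calls were made as follows: active = z-score in the third read window above 3 or below -3; inactive = the rest.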

Our source for the z-score values is PubChem BioAssay AID488969 (Vanderbilt High Throughput Screening Facility, 2010).

Metabotropic glutamate receptor 8 (Rattus norvegicus), sequence (P70579 whole entry, looked up): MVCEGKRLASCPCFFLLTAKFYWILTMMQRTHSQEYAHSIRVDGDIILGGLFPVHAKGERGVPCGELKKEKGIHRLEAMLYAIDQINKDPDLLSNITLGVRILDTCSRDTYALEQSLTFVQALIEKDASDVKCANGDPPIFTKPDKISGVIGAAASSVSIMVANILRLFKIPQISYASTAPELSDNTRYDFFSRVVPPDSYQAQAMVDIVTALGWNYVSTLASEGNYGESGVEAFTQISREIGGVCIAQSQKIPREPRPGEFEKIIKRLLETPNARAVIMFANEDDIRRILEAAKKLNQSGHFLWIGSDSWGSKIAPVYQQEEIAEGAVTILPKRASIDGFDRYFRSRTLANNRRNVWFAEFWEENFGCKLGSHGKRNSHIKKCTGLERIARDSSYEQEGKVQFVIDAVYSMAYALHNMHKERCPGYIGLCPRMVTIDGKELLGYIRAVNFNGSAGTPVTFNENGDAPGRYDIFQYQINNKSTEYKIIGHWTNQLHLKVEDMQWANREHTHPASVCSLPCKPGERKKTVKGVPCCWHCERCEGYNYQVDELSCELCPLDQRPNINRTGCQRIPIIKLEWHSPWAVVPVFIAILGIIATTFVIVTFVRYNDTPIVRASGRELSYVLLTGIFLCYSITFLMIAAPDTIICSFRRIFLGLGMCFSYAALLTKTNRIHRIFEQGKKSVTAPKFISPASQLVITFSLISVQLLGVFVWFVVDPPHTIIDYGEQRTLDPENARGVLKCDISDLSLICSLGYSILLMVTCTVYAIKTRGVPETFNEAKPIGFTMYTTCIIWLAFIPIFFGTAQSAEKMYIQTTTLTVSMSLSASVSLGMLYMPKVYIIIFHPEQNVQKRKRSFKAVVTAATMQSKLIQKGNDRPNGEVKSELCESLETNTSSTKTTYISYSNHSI

The experiment addresses Metabotropic glutamate receptor 8 (Rattus norvegicus) (UniProt P70579). The experiment is described as follows: rat mGluR8 modulators via GIRK flux, primary screen, cell-based, thallium flux, HTS (AID 488969). The conditions noted are these: HEK293 rat mGluR8, GIRK (G protein-gated inwardly rectifying potassium channel) thallium flux, FluoZin2; at 10 µM; stronger effect = higher value; submaximal glutamate (EC20) added with thallium.
`Cc1cc(NC(=O)CSc2nnc(-c3cccnc3)n2N)no1` showed a z-score of -0.404. For `COc1cccc(CNCc2ccc(SC)cc2)c1OC`, the z-score was -0.19. Compound `CC1CCN(c2oc(-c3ccccc3F)nc2C#N)CC1` returned a z-score of 2.57. As for `Cc1ccc2cccc(S(=O)(=O)Nc3c(C)n(C)n(-c4ccccc4)c3=O)c2n1`, the z-score is -0.0715. Take `CCC1CCCCN1C(=O)c1cc2cc(Br)ccc2oc1=O` (stereo unspecified): the z-score was 7.8 (active). As to `CN(C)S(=O)(=O)c1cccc(NC(=O)COc2cccc(C#N)c2)c1`, the z-score was 3.82 (active).

`Cc1csc(NC(=O)CSc2nnc(CCNC(=O)c3ccc(Cl)c(Cl)c3)n2C)n1` displayed a z-score of -0.837. Compound `CC1CCC(=C(C#N)C(=O)Nc2cccc(Cl)c2)CC1` (stereo unspecified) came in with a z-score of -0.314.

`Fc1ccc(C(c2nnnn2Cc2ccco2)N2CCN(C3CCCCC3)CC2)cc1` (stereo unspecified) showed a z-score of 2.31.

`CC(=NCCCN(C)C)C1=C(O)c2ccccc2C1=O`: the z-score was 0.45. With `CC1CCC2(CC1)NC(=S)N(c1ccccc1)N2` (stereo unspecified) the figure was 0.323. With `COc1cc(C)nc(OCCNS(=O)(=O)c2cc(C)ccc2C)n1` the figure was 0.217; with `CCOc1ccc(N2CC(C(=O)Nc3ccccc3OC)CC2=O)cc1` (stereo unspecified), 1.1. As to `Fc1ccccc1CSc1nc2ccccc2[nH]1`, the z-score was 0.129. The compound `O=C(NNC(=O)C1CCCO1)c1ccc(F)cc1` (stereo unspecified) returned a z-score of -0.154. For `COC(=O)Cc1[nH]nc2c1C(c1c[nH]c3ccccc13)C(C#N)=C(N)O2` (stereo unspecified) the value was -0.415; for `O=C(OCc1ccccc1)Oc1cncc(C(=O)O)c1`, 2.64. In turn, `O=C(NCCc1csc(-c2cccnc2)n1)c1cccc2ccccc12` had a z-score of 0.472. `CCOC(=O)C1CCCN(C(=O)c2sc3nc(C)nc(N(CC)CC)c3c2C)C1` (stereo unspecified) registered a z-score of -0.328. `COc1ccc2nc(C)cc(SCC(=O)N/N=C/c3ccccc3)c2c1`: the z-score turned out to be 0.834. With `Cc1cccc(N(C)C(=O)c2coc(=O)c3ccccc23)c1` the figure was -0.042.

Compound `CCOC(=O)Cc1csc(NC(=O)CC)n1` came in with a z-score of 1.77. In the case of `C/C(=N\NC(=O)Nc1ccccc1)c1ccccc1`, the z-score turned out to be -0.157. Consider `Cc1ccc(Nc2cc(C)nn2-c2nc(C)cc(C)n2)cc1`, for which the z-score was 0.547. `COC(=O)c1[nH]c2ccc(F)cc2c1NC(=O)CCN1CC(C)OC(C)C1` (stereo unspecified) returned a z-score of -0.0436. For `COc1ccc(-c2nnc(SCC(=O)N3CCCC3)o2)cc1OC` the value was 0.322; for `CC1(C)Cc2[nH]c(=O)c(C#N)cc2CS1`, 0.0257; for `Cn1c(SCC(=O)c2cc3ccccc3o2)nnc1-c1ccccc1`, 4.93 (active).

As to `Cc1nc2ccccn2c1C(=O)NN`, the z-score is 2.34.

Turning to `COc1cccc(-c2nc(=S)c3c(n2Cc2ccco2)CCCC3)c1`, the z-score is 0.708.

In turn, `Cc1ccc(S(=O)(=O)N2CCCC2C(=O)Nc2cc(C)on2)cc1` (stereo unspecified) yielded a z-score of 0.4.
